Out of some 340,000 compounds screened, about 800 (0.24%) were called active. The entries come from a sample that favours actives as a whole. A number with no mark means an inactive call.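 How the source made its calls: active means activation above the mean over all tested compounds plus 3 SD (cut at about 30% in these data); inactive means the rest.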
Target: Troponin I, cardiac muscle (Homo sapiens) + Troponin T, cardiac muscle (Homo sapiens) + Troponin C, slow skeletal and cardiac muscles (Homo sapiens) (UniProt P19429+P45379+P63316)
Experiment: cardiac RTF calcium sensitivity activators, primary screen, biochemical, IANBD-TnC fluorescence, EC20 calcium (AID 493008);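 further: rise in fluorescence read as greater calcium sensitivity of cardiac thin filaments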
Settings: IANBD-labeled TnC RTF fluorescence at EC20 calcium; at 7.2 µM; stronger effect = higher value

SMILES | activation
O=C(N/N=C/c1c(O)n(Cc2ccccc2)c(=O)[nH]c1=O)c1ccccc1 | 0.31%
COc1ccccc1N=C1SCCCN1C | -2.56%
CN1CCc2cc3c(cc2[C@H]1[C@@H]1OC(=O)c2c1ccc1c2OCO1)OCO3 | 0.04%
Cn1c(O)c(C=NCCCC(=O)O)c(=O)n(C)c1=O | 2.93%
CCCCC(=O)N/N=C/c1c(O)n(CC)c(=S)n(CC)c1=O | 93.2% (active)

— PubChem BioAssay AID493008 (The Scripps Research Institute Molecular Screening Center, 2010)
